In PubChem BioAssay (EPA / NIEHS) one finds outcome and AC50 data, which are given here for 28 compounds.

Results filed as inconclusive are left out. Calls of active or inactive are those of the source. How the source made its calls, unless noted: active means hit-call score of the fitted dose curve at least 0.9, where 1 is the maximum; inconclusive means response in the unintended direction; inactive means score below 0.9.

Retinoic acid receptor RXR-alpha (Homo sapiens), sequence (P19793 whole entry, looked up): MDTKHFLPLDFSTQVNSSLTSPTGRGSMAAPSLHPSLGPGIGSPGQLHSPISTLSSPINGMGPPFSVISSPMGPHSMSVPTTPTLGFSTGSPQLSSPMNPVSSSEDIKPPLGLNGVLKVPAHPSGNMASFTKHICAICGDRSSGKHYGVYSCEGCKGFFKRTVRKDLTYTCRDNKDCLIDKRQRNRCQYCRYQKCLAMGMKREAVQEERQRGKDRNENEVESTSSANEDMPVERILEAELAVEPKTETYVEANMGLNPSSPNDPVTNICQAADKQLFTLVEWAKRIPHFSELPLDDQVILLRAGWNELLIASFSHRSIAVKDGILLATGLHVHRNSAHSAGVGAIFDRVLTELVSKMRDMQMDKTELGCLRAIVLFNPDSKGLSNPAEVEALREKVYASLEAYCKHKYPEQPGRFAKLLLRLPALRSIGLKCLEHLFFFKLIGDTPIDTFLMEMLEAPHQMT
THRB (gene 7068), sequence (P10828 whole entry, looked up, the tested form may be a part): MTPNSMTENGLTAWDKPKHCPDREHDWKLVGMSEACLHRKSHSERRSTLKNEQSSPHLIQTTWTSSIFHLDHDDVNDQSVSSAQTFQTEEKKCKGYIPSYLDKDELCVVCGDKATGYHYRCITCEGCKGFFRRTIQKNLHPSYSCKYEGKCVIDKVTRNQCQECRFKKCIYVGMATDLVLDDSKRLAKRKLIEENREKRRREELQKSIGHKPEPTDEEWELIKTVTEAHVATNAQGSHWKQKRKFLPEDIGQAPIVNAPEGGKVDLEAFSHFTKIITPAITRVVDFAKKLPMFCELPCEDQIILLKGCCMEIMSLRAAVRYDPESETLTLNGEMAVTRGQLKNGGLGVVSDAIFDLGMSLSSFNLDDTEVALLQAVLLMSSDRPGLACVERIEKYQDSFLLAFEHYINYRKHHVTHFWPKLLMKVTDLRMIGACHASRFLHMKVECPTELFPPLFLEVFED
Nucleoli Translocation, AR (gene 367), sequence (P10275 whole entry, looked up): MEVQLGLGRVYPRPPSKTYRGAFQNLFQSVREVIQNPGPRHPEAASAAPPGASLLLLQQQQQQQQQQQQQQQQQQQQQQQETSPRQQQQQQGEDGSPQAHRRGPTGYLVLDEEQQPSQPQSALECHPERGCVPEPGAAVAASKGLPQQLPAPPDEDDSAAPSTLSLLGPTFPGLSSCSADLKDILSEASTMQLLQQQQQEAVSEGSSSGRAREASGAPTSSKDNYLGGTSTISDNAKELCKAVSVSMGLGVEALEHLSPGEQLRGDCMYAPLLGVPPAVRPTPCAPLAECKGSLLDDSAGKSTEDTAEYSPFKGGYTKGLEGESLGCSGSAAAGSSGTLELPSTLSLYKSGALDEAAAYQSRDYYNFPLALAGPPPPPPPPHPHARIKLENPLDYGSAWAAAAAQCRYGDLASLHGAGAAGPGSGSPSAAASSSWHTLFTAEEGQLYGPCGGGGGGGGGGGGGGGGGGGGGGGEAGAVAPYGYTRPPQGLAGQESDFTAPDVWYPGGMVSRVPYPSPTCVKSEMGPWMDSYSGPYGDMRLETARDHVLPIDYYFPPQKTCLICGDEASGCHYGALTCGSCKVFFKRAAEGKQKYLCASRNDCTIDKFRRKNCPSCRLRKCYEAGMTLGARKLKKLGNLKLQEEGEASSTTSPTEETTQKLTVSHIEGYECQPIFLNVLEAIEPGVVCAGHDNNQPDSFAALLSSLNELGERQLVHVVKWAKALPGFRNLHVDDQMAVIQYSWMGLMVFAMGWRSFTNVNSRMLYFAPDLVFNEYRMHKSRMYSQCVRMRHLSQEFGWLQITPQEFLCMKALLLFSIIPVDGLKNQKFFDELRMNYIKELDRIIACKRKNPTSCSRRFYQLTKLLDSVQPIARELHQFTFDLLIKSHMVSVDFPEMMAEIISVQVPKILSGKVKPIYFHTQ

One experiment concerns the target THRB (gene 7068) (UniProt P10828). Briefly: TOX21_TRB_COA_Agonist_Followup_ratio: Tox21 Thyroid Hormone Receptor beta Agonism through Coactivator Recruitment Follow-Up Assay, Ratio (AID 2283963; active means hit-call score of the fitted dose curve at least 0.9, where 1 is the maximum; inactive means score below 0.9). Summed up: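 Cell-free TR-FRET coactivator recruitment: GST-tagged TRβ LBD (5.0 nM) with 0.10% BSA incubated with compound, then fluorescein-SRC-2 peptide (200 nM) and Tb-anti-GST antibody (2 nM) added. 520:495 nm ratio normalized to DMSO (0%) and T3 (100%).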
As to `O=Cc1ccccc1S(=O)(=O)O`, the result was inactive.
On the same count and under the same terms, the result for `CC(=O)Nc1ccc(C(=O)CCl)cc1` reads “inactive”; that for `OCCCCC(O)CO` (stereo not drawn), “inactive”; that for `Cc1cc(C)nc(NS(=O)(=O)c2ccc(N)cc2)n1`, “inactive”.
The same measure, in the same setting: then `C[C@H](CCC(=O)NCC(=O)O)[C@H]1CC[C@H]2[C@@H]3[C@H](O)C[C@@H]4C[C@H](O)CC[C@]4(C)[C@H]3C[C@H](O)[C@]12C`, with “inactive”.

The next experiment addresses Retinoic acid receptor RXR-alpha (Homo sapiens) (UniProt P19793). Briefly: TOX21_TR_RXR_BLA_Agonist_Followup_ratio: Tox21 Thyroid Hormone Receptor beta Retinoid X Receptor alpha (RXRa) Agonism Beta-lactamase (BLA) Follow-Up Assay, Ratio (AID 2283968). Summed up:
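Read-out: blue/green (460:530 nm) FRET ratio from cleaved vs uncleaved CCF4 substrate, fitted for gain of signal relative to DMSO. Cells: HEK293T with RXRa-UAS-bla reporter; 16 h compound exposure, 11 concentrations, triplicate.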
`O=Cc1ccccc1S(=O)(=O)O`: the outcome was inactive.
Still for that read-out and setting: then `OCCCCC(O)CO` (stereo not drawn), with “inactive”; and `Cc1cc(C)nc(NS(=O)(=O)c2ccc(N)cc2)n1`, with “inactive”; and `N[C@@H](Cc1cc(I)c(Oc2cc(I)c(O)c(I)c2)c(I)c1)C(=O)O`, with “inactive”.
With `C[C@H](CCC(=O)NCC(=O)O)[C@H]1CC[C@H]2[C@@H]3[C@H](O)C[C@@H]4C[C@H](O)CC[C@]4(C)[C@H]3C[C@H](O)[C@]12C`, the outcome was inactive.

Tested on in another experiment: not listed separately
In words: TOX21_TR_RXR_BLA_Agonist_Followup_viability: Viability Assessment in the Tox21 Thyroid Hormone Receptor beta Retinoid X Receptor alpha (RXRa) Agonism Beta-lactamase (BLA) Follow-Up Assay (AID 2283970). Summed up: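 CellTiter-Glo ATP quantitation as viability read-out in RXRa-bla HEK293T cells (2,500/well, charcoal-stripped 2% FBS medium), 16h compound incubation at 37C. Loss of signal versus DMSO taken as cytotoxicity, analyzed by bidirectional curve fitting.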
For `O=Cc1ccccc1S(=O)(=O)O`, the compound was called inactive.
Usually AC50 stands for the concentration giving half of the maximal activity seen. As for `CC(=O)Nc1ccc(C(=O)CCl)cc1`, the AC50 is 69.1 µM (active).
As for `Cc1cc(C)nc(NS(=O)(=O)c2ccc(N)cc2)n1`, the call was inactive.
`N[C@@H](Cc1cc(I)c(Oc2cc(I)c(O)c(I)c2)c(I)c1)C(=O)O`: the outcome was inactive.
The same measure, in the same setting: the result for `C[C@H](CCC(=O)NCC(=O)O)[C@H]1CC[C@H]2[C@@H]3[C@H](O)C[C@@H]4C[C@H](O)CC[C@]4(C)[C@H]3C[C@H](O)[C@]12C` reads “inactive”.

The test system of the next experiment is DIO1 (gene 1733). Briefly: CCTE_GLTED_hDIO1: CCTE's human Deiodinase 1 (DIO1) Inhibition Assay, Great Lakes Toxicology and Ecology Division (GLTED) Lab (AID 2283987).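 Further: isolated human DIO1 enzyme in a cell-free setup rather than cells; enzyme activity read as free iodide liberated from substrate via Sandell-Kolthoff colorimetry.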 Summed up: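 Inhibition of human deiodinase 1 is scored as reduced iodide liberation after a 3 h enzyme–chemical incubation, detected colorimetrically by the Sandell-Kolthoff reaction against DMSO controls.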
In the case of `Oc1ccc2cc(SSc3ccc4cc(O)ccc4c3)ccc2c1`, the AC50 is 2.62 µM (active).
For the compound `CC(C)CCCCCCCCCCCCCCC(=O)O`, the AC50 is 72.8 µM (active).
Same read-out and setting: then `CCOc1ccc(N=Nc2ccc(C=Cc3ccc(N=Nc4ccc(OCC)cc4)cc3S(=O)(=O)O)c(S(=O)(=O)O)c2)cc1`, with 0.72 µM (active); and `CCCCCCCCCCCCCCN(CCO)CCO`, with 30.6 µM (active); and `CCCCCCCCC=CCCCCCCCC1=NCCN1CCO`, with 36.3 µM (active).
On the same count and under the same terms, the result for `CCCCC(CC)COC(=O)c1ccc(O)cc1` (stereo not drawn) reads 85.4 µM (active).
Still for that read-out and setting: then `C=C1CC[C@H](O)C/C1=C/C=C1\CCC[C@]2(C)[C@@H]([C@H](C)/C=C/[C@H](C)C(C)C)CC[C@@H]12`, with 19.8 µM (active).

In another experiment the target is Nucleoli Translocation, AR (gene 367) (UniProt P10275). Briefly: UPITT_HCI_U2OS_AR_TIF2_Nucleoli_Agonist: University of Pittsburgh U2OS Androgen Receptor-Transcriptional Intermediary Factor 2 (AR-TIF2) Agonism High Content Imaging Assay for Nucleoli Translocation (AID 2283998). Summed up:
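Readout is red (AR-RFP) fluorescence localized to nucleoli, measured by high-content imaging and analysed for increase relative to DMSO. Compound series spanned 0.195 to 50 uM final in 0.5% DMSO.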
With `Cc1ccc(S(=O)(=O)Oc2ccc(N=Nc3ccc(-c4ccc(N=Nc5c(O)ccc6cc(S(=O)(=O)O)cc(S(=O)(=O)O)c56)c(C)c4)cc3C)cc2)cc1`, the compound was called inactive.
Same read-out and setting: the result for `CC(=O)C1(C)CC2=C(CCCC2(C)C)CC1C` (stereo not drawn) reads “inactive”; that for `CCCCCCCCSCCO`, “inactive”; that for `CC(C=O)Cc1ccc(C(C)(C)C)cc1` (stereo not drawn), “inactive”.
Turning to `BrCc1cccc(Oc2ccccc2)c1`, the result was inactive.
The same measure, in the same setting: the result for `CCCCCCCCCCCCCC(=O)OCC(O)CO` (stereo not drawn) reads “inactive”.
For the compound `CCc1cc(Cc2cc(CC)cc(C(C)(C)C)c2O)c(O)c(C(C)(C)C)c1`, the half-maximal activity concentration (AC50) was 77.1 µM (active).
For the compound `CCCCCCCCC=CCCCCCCCC1=NCCN1CCO`, the AC50 was 13.3 µM (active).
Turning to `Nc1ccc(N)c2c1C(=O)c1ccccc1C2=O`, the compound was called inactive.
Same read-out and setting: then `CCOC(=O)[C@@H](C)Oc1ccc(Oc2nc3ccc(Cl)cc3o2)cc1`, with “inactive”.

Another experiment deals with Ratio of Nucleoli Translocation and Cytoplasm, AR (gene 367) (UniProt P10275). In words: UPITT_HCI_U2OS_AR_TIF2_Nucleoli_Cytoplasm_Ratio_Antagonist: University of Pittsburgh U2OS Androgen Receptor-Transcriptional Intermediary Factor 2 (AR-TIF2) Antagonism High Content Imaging Assay for Ratio of Nucleoli Translocation and Cytoplasm (AID 2283999).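 Further: antagonists lower the DHT-driven ratio of nucleolar to cytoplasmic red signal.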 Summed up: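 Read-out is the ratio of nucleolar to cytoplasmic AR-RFP fluorescence, imaged by high-content microscopy in U2OS cells coexpressing TIF2-GFP. Single-point 20 uM screen, triplicate confirmation, then 0.195–50 uM dose response; activity referenced to DHT baseline.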
Ratio of Nucleoli Translocation and Cytoplasm, AR (gene 367), sequence (P10275 whole entry, looked up): as above
`Cc1ccc(S(=O)(=O)Oc2ccc(N=Nc3ccc(-c4ccc(N=Nc5c(O)ccc6cc(S(=O)(=O)O)cc(S(=O)(=O)O)c56)c(C)c4)cc3C)cc2)cc1`: the result was inactive.
The same measure, in the same setting: then `CC(=O)C1(C)CC2=C(CCCC2(C)C)CC1C` (stereo not drawn), with “inactive”.
Consider `CCCCC1CCC(O)CC1` (stereo not drawn), for which the result was inactive.
Same read-out and setting: then `CC(C=O)Cc1ccc(C(C)(C)C)cc1` (stereo not drawn), with “inactive”.
Still for that read-out and setting: the result for `BrCc1cccc(Oc2ccccc2)c1` reads “inactive”; that for `CC(=O)O[C@H]1C[C@@H]2CC[C@@]1(C)C2(C)C`, “inactive”.
As for `CCc1cc(Cc2cc(CC)cc(C(C)(C)C)c2O)c(O)c(C(C)(C)C)c1`, the AC50 was 50 µM (active).
With `CCCCCCCCC=CCCCCCCCC1=NCCN1CCO`, the result was inactive.
Still for that read-out and setting: the result for `Nc1ccc(N)c2c1C(=O)c1ccccc1C2=O` reads “inactive”; that for `CC1CCC(C(C)C)C(O)C1` (stereo not drawn), “inactive”.
The same measure, in the same setting: the result for `CC(C)CCCCCCc1ccc(OCCOCCO)cc1` reads “inactive”.
`C[C@H]1O[C@@H](O[C@H]2[C@@H](O)C[C@H](O[C@H]3[C@@H](O)C[C@H](O[C@H]4CC[C@@]5(C)[C@H](CC[C@@H]6[C@@H]5C[C@@H](O)[C@]5(C)[C@@H](C7=CC(=O)OC7)CC[C@]65O)C4)O[C@@H]3C)O[C@@H]2C)C[C@H](O)[C@@H]1O`: the result was inactive.
Still for that read-out and setting: the result for `CCOC(=O)[C@@H](C)Oc1ccc(Oc2nc3ccc(Cl)cc3o2)cc1` reads “inactive”.
Still for that read-out and setting: the result for `OCc1cccc(Oc2ccccc2)c1` reads “inactive”.

The target is the same in a further experiment. In words: UPITT_HCI_U2OS_AR_TIF2_Nucleoli_Cytoplasm_Ratio_Agonist: University of Pittsburgh U2OS Androgen Receptor-Transcriptional Intermediary Factor 2 (AR-TIF2) Agonism High Content Imaging Assay for Ratio of Nucleoli Translocation and Cytoplasm (AID 2284000).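 Further: hits raise the red nucleolar to cytoplasm ratio above vehicle.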 Summed up:
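Human osteosarcoma U2OS line, AR-RFP plus TIF2-GFP; compounds 0.195–50 uM final, 0.5% DMSO. Readout: nucleolar/cytoplasmic RFP ratio by HCI, positive direction vs DMSO baseline.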
Turning to `Cc1ccc(S(=O)(=O)Oc2ccc(N=Nc3ccc(-c4ccc(N=Nc5c(O)ccc6cc(S(=O)(=O)O)cc(S(=O)(=O)O)c56)c(C)c4)cc3C)cc2)cc1`, the outcome was inactive.
On the same count and under the same terms, then `CC(=O)C1(C)CC2=C(CCCC2(C)C)CC1C` (stereo not drawn), with “inactive”; and `CCCCC1CCC(O)CC1` (stereo not drawn), with “inactive”; and `CCCCCCCCSCCO`, with “inactive”.
The same measure, in the same setting: then `CC(C=O)Cc1ccc(C(C)(C)C)cc1` (stereo not drawn), with “inactive”; and `BrCc1cccc(Oc2ccccc2)c1`, with “inactive”; and `CCCCCCCCCCCCCC(=O)OCC(O)CO` (stereo not drawn), with “inactive”.
Turning to `CCc1cc(Cc2cc(CC)cc(C(C)(C)C)c2O)c(O)c(C(C)(C)C)c1`, the AC50 is 91.2 µM (active).
On the same count and under the same terms, the result for `CCCCCCCCC=CCCCCCCCC1=NCCN1CCO` reads 13.7 µM (active).
Take `Nc1ccc(N)c2c1C(=O)c1ccccc1C2=O`: the result was inactive.
Same read-out and setting: then `CCOC(=O)[C@@H](C)Oc1ccc(Oc2nc3ccc(Cl)cc3o2)cc1`, with “inactive”.
Same read-out and setting: then `OCc1cccc(Oc2ccccc2)c1`, with “inactive”.
